From PubChem BioAssay (NCATS)
Inconclusive results are not listed. Entries that show only a call come without a potency. Unmarked numbers belong to inactive results. Activity calls are given as the source filed them. Calls follow the shape of the dose curve; as a rule, active = well fitted inhibition curve with a large enough effect; inconclusive = small, poorly fitted or top-dose-only effect; inactive = flat fitted curve, though single readings scatter.

experiment: qHTS for Inhibitors of Plasmodium falciparum (DD2) proliferation (AID 504314); details: P. falciparum Dd2 in erythrocytes, SYBR Green growth, 72 h; series mostly up to 6.11 µM
Source text: Plasmodium falciparum is a virulent malarial parasite that kills 1-2 million people worldwide each year. Malaria not only inflicts tremendous suffering and morbidity on the human population, but has dramatically influenced the course of civilization with profound sociological and economic implications (Shah, S. 2010). Transmitted by mosquitoes, the sporozoite form of the parasite enters the blood stream to infect hepatocytes, where they become merozoites that infect red blood cells (erythrocytes). Within erythrocytes, merozoites begin a […] cycle of growth and division, after which the parasite is released to infect new red blood cells. Gametocytes, which form within erythrocytes as well, circulate in the bloodstream and are ingested by the mosquito, thereby completing the life cycle (see CDC website). To profile malarial lines for differential chemical responses and to identify inhibitors of malarial growth, an assay that measures P. falciparum growth and replication within erythrocytes was employed. This assay uses a DNA binding fluorescent dye (SYBR Green) to detect parasite DNA following cell lysis. Because mature erythrocytes lack DNA, only Plasmodium-derived DNA is detected. The P. falciparum line cp250, derived from a malarial isolate from Cambodia, (Mu, J., et al. 2010) was added to the panel of lines, Dd2, HB3, 7G8 and GB4 in this study.
Laboratory of Assay Development and Screening Technology [ADST] and NIH Chemical Genomics Center [NCGC]
Boston University, Chemistry Department, Center for Chemical Methodology and Library Development [CMLD-BU]
NIH National Institute of Allergy and Infectious Diseases [NIAID]
ADST Assay Protocol Summary:
The 1536-well SYBR Green viability assay was based on the method of Bennett et al (2004) and described previously in 1536-well format (Yuan J., et al. 2009). For screening 3 ul culture medium was dispensed into 1536 well black clear bottom plates (Aurora Biotechnologies) using a Multidrop Combi (Thermo Fisher Scientific Inc.), 23 nL compounds in DMSO were added by a pin transfer (Cleveland, P.H. and Koutz, P.J, 2005) using a pin tool-based delivery system (Kalypsys), and 5 ul of erythrocytes infected with P. falciparum one of five lines (cp250, Dd2, HB3, 7G8 or GB4, 0.3% parasitemia, 2.5% hematocrit final concentration) were added. The plates were incubated at 37C in a humidified incubator in 5% CO2 for 72 h, and 2 ul lysis buffer (20 mM Tris HCl, 10 mM EDTA, 0.16% saponin, 1.6% triton X, 10X SYBR Green I (supplied as 10,000X final concentration by Invitrogen) was added to each well. The plates were mixed for 25 sec with gentle shaking and incubated overnight at room temperature in the dark. The following morning, fluorescence intensity at 485(14) nm excitation and 535(25) nm emission wavelengths was measured on an EnVision (Perkin Elmer) plate reader. Plate reads were normalized relative to the control inhibitor (0.29 uM artemisinin) and vehicle (DMSO) wells present on each plate and then corrected by an algorithm using vehicle-only control plates at the beginning and end of the compound plate stack.
Shah, S. (2010). The Fever: how malaria has ruled humankind for 500,000 years. New York, Sarah Crichton Books.
CDC web site, http://www.cdc.gov/malaria/about/biology/index.html
Mu, J., Myers, R.A., Jiang, H., Liu, S., Ricklefs, S., Waisberg, M., Chotivanich, K., Wilairatana, P., Krudsood, S., White, N.J., et Plasmodium falciparum genome-wide scans for positive selection, recombination hot spots and resistance to antimalarial drugs Nature Genetics 2010, 42, pp 268-271
Bennett TN, Paguio, M., Gligorijevic, B., Seudieu, C., Kosar, A. D., Davidson, E., and Roepe, P. D. Novel, rapid, and inexpensive cell-based quantification of antimalarial drug efficacy Antimicrobial Agents Chemother. 2004, 48(5): pp 1807-10
Yuan J, Johnson RL, Huang RL, Wichterman J, Jiang HY, Hayton K, Fidock DA, Wellems TE, Inglese J, Austin CP, Su XZ. […]
Potency is read from the fitted curve at half-maximal effect.

Question: For `CCN1C(=O)NC(c2ccco2)C(C(C)=O)=C1C` (stereo not given), which Potency is on record?
Answer: The Potency was “inactive”.

Question: Which Potency does the source give for `CCN1C(=O)[C@@H]2[C@H]3[C@H](O)[C@H](O)CC(=NO[C@H](C)c4cn([C@@H]5COC[C@@H]5O)nn4)[C@@H]3CC[C@H]2C1=O` here?
Answer: Its Potency is “inactive”.

Question: Which Potency does the source give for `CCCCC1=CC2=C(c3ccco3)C(=O)C(C)(OC(=O)c3ccc(OC)cc3)C(=O)C2=CN1CCN1CCOCC1` (stereo not given) here?
Answer: The Potency was “inactive”.

Question: Which Potency does the source give for `COCCN1C(=O)C2=C(C1=O)C1N(C)c3ccccc3[C@@]13C[C@@H](CO)N(C(=O)CCC(=O)OC)C3=N2` (stereo not given in full) here?
Answer: Its Potency is “inactive”.

Question: For `CC1(OC(=O)CCc2ccccc2)C(=O)C=C2C=C(c3ccsc3)OC=C2C1=O` (stereo not given), which Potency is on record?
Answer: The Potency was “inactive”.

Question: Which Potency does the source give for `COC(=O)c1ccc(CN2C(=O)[C@]3(O[C@H](C)CC4=CCCC43)c3c(Br)cccc32)cc1` (stereo not given in full) here?
Answer: The Potency was “inactive”.

Question: With `CCN1C(=O)NC(c2cccc(F)c2)C(C(C)=O)=C1C` (stereo not given) as the compound, how does the Potency read?
Answer: The Potency was “inactive”.

Question: For `C=CC[C@@H]1C=C[C@H](ON=C(C)CCN2CCCCc3nc(C)c(C)cc32)[C@H](CO)O1`, which Potency is on record?
Answer: The Potency was “inactive”.

Question: Which Potency does the source give for `CCCCCCC1=Cc2cc(OC)c(OC)cc2C(C(C(C)=O)C(=O)OCC)O1` (stereo not given) here?
Answer: The Potency was “inactive”.

Question: With `Cc1cc(C)c2c(c1)CO[C@H]([C@H](O)CO)[C@H]2C=Cc1ccccc1` as the compound, how does the Potency read?
Answer: The Potency was “inactive”.

Question: With `C[C@@H]1C=CCCO[C@]12C(=O)N(Cc1ccc(Br)cc1)c1cccc(Br)c12` as the compound, how does the Potency read?
Answer: Its Potency is “inactive”.

Question: For `O=C1Nc2cccc(Br)c2[C@@]12O[C@H](COc1ccccc1)CC1=CCCC12` (stereo not given in full), which Potency is on record?
Answer: The Potency was “inactive”.

Question: Which Potency does the source give for `COC[C@@H](O)[C@H]1OCc2cc(OC)ccc2[C@H]1C=Cc1ccccc1` here?
Answer: The Potency was “inactive”.

Question: With `CC(C)[C@@H](OCc1ccccc1)[C@H](C)C=NOC[C@@H](O)COCc1ccco1` as the compound, how does the Potency read?
Answer: Its Potency is “inactive”.

Question: With `CC(C)=CCN1C(=O)[C@]2(O[C@H](COc3ccccc3)CC3=CCCC32)c2c(Br)cccc21` (stereo not given in full) as the compound, how does the Potency read?
Answer: The Potency was 3.78 µM (active).

Question: Which activity, negative = inhibition does the source give for `COC(=O)C(C(C)=O)C1c2ccccc2C=C(C)N1C(=O)OC` (stereo not given) here?
Answer: Its activity, negative = inhibition is -3.36% [at 1.12 µM].

Question: For `COC(=O)[C@@]1(Cc2ccccc2-c2ccco2)C=C[C@H](C)[C@@H](c2ccccc2)N1C(=O)C(F)(F)F`, which Potency is on record?
Answer: Its Potency is “inactive”.

Question: Which Potency does the source give for `C=CCOC(=O)C1(C(NC(=O)OC)c2ccccc2)C(=O)Cc2ccccc21` (stereo not given) here?
Answer: The Potency was “inactive”.

Question: For `CC(C)(C)c1ccc(O[C@@H]2[C@H](O)CO[C@H]2C=CC#Cc2ccccc2)cc1`, which Potency is on record?
Answer: The Potency was “inactive”.

Question: With `COC(=O)[C@@H]1[C@@H](c2ccccc2)NC(=O)N(CCc2cc(OC)c(OC)c(OC)c2)[C@@H]1C` as the compound, how does the Potency read?
Answer: Its Potency is “inactive”.

Question: For `O=P1(O)Oc2c(c(-c3ccccc3)cc3ccccc23)-c2c(-c3ccccc3)cc3ccccc3c2O1`, which Potency is on record?
Answer: The Potency was “inactive”.

Question: For `C=COC[C@@H]1CN2[C@H](c3ccc(Br)cc3)[C@H](C)CC[C@H]2C(=O)O1`, which Potency is on record?
Answer: Its Potency is “inactive”.

Question: With `C=CCOC(=O)N[C@H](C[N+](=O)[O-])c1ccccc1` as the compound, how does the Potency read?
Answer: Its Potency is “inactive”.

Question: With `C[C@]12O[C@@H]1[C@@H](O)C(Br)=C(CO)[C@@H]2O` as the compound, how does the Potency read?
Answer: The Potency was “inactive”.

Question: For `CCOC(=O)CCN1C(=O)[C@@H]2[C@H]3[C@H](O)[C@H](O)CC(=NNC(=O)OCc4ccccc4)[C@H]3CC[C@H]2C1=O`, which Potency is on record?
Answer: Its Potency is “inactive”.

Question: With `C=C(C)C(=O)OC[C@@H]1CN2[C@H](c3ccc(Br)cc3)[C@H](C)CC[C@H]2C(=O)O1` as the compound, how does the Potency read?
Answer: The Potency was “inactive”.

Question: Which Potency does the source give for `Cn1c(-c2ccccc2)c(O)c(=O)c2ccccc21` here?
Answer: The Potency was “inactive”.

Question: For `CC#CCC1(C(=O)OC)C(=O)NC[C@H]1c1ccccc1` (stereo not given in full), which Potency is on record?
Answer: The Potency was “inactive”.

Question: Which Potency does the source give for `CCC(C)CN1C(=O)NC(c2ccccc2)C(C(=O)OC)=C1C` (stereo not given) here?
Answer: Its Potency is “inactive”.

Question: With `COC(=O)N[C@H](CC(C)=O)c1cccs1` as the compound, how does the Potency read?
Answer: The Potency was “inactive”.

Question: For `CC(C)=CCCC(C)=CCON=C1C[C@@H](O)[C@@H](O)[C@@H]2[C@H]3C(=O)N(c4ccc(F)cc4F)C(=O)[C@@H]3CC[C@H]12`, which Potency is on record?
Answer: Its Potency is “inactive”.

Question: For `COc1cc(OC)c([C@@H]2O[C@H](CO)[C@@H](O)[C@H](O)[C@@H]2O)c(OC)c1`, which Potency is on record?
Answer: Its Potency is “inactive”.

Question: Which activity, negative = inhibition does the source give for `C=CC1=C2C=C(C3CC3)N(CCCOC(C)C)C=C2C(=O)C(C)(OC(=O)c2ccco2)C1=O` (stereo not given) here?
Answer: The activity, negative = inhibition was 4.15% [at 1.12 µM].

Question: Which Potency does the source give for `C=CCOC(=O)N[C@H](c1ccccc1)[C@H](C)C=CCC(=O)OC` here?
Answer: The Potency was “inactive”.

Question: Which Potency does the source give for `COC(=O)N[C@@H](c1cccc(F)c1)[C@@H](C)[N+](=O)[O-]` here?
Answer: Its Potency is “inactive”.

Question: With `COc1ccc2c(c1)O[C@H](c1ccc3c(c1)OCO3)[C@@H](OC(=O)NCCOc1ccccc1)C2=O` as the compound, how does the Potency read?
Answer: Its Potency is “inactive”.

Question: Which Potency does the source give for `Cc1cc2c(nc1C)CCCN2CC(O)CN1CCN(C)CC1` (stereo not given) here?
Answer: The Potency was “inactive”.

Question: With `COC(=O)CC=C[C@@H](C)[C@@H](C=NOC[C@@H](O)COCc1ccco1)NS(=O)(=O)c1ccc(C)cc1` as the compound, how does the Potency read?
Answer: Its Potency is “inactive”.

Question: For `CCN1C(=O)N(S(=O)(=O)C(F)(F)F)C(c2ccccc2)C(C(=O)OC)=C1C` (stereo not given), which Potency is on record?
Answer: The Potency was “inactive”.

Question: Which Potency does the source give for `CC1(C)O[C@H]2OC([C@H](O)CON3C(=O)c4ccccc4C3=O)[C@H](O)[C@@H]2O1` (stereo not given in full) here?
Answer: Its Potency is “inactive”.
